The record followed here is ChEMBL document CHEMBL4303097 (2020).

Over roughly 1,500 compounds, “Inhibition index” has its median near 0.17; the highest 2% begin near 1.3. The sample holds the highest values, similar compounds and a random draw of the others, so the mix is not that of the screen.

The test system of the assay is SARS-CoV-2. The assay can be described thus: Inhibition of cell viability relative to arbidol control (inhibition index > 1 indicates higher activity) measured by fluorescence (OD590nm) in Vero E6 cells infected with SARS-CoV-2 (strain BavPat1) at MOI 0.002 after 72hrs. It is filed as functional, Chlorocebus sabaeus, Vero C1008.
In turn, `CN[C@@H]1[C@@H](O)[C@@H](O[C@@H]2[C@@H](O)[C@H](O[C@H]3O[C@H](CN)CC[C@H]3N)[C@@H](N)C[C@H]2N)OC[C@]1(C)O.CN[C@@H]1[C@@H](O)[C@@H](O[C@@H]2[C@@H](O)[C@H](O[C@H]3O[C@H]([C@@H](C)N)CC[C@H]3N)[C@@H](N)C[C@H]2N)OC[C@]1(C)O.CN[C@@H]1[C@@H](O)[C@@H](O[C@@H]2[C@@H](O)[C@H](O[C@H]3O[C@H]([C@@H](C)NC)CC[C@H]3N)[C@@H](N)C[C@H]2N)OC[C@]1(C)O.O=S(=O)(O)O` displayed an Inhibition index of 0.01806.

On to `CCOC(=O)C1=C[C@@H](OC(CC)CC)[C@H](NC(C)=O)[C@@H](N)C1.O=P(O)(O)O` [OSELTAMIVIR PHOSPHATE], for which the Inhibition index amounted to -0.01747.

In turn, `CN(C)C(=N)NC(=N)N.Cl` [METFORMIN HYDROCHLORIDE] displayed an Inhibition index of 0.00269.

As to `COCCc1ccc(OCC(O)CNC(C)C)cc1.COCCc1ccc(OCC(O)CNC(C)C)cc1.O=C(O)C(O)C(O)C(=O)O` (stereo not drawn) [METOPROLOL TARTRATE], the Inhibition index came out at 0.03331.

Take `CCOC(=O)NNc1nncc2ccccc12.Cl` [TODRALAZINE HYDROCHLORIDE]: the Inhibition index is reported as -0.005099.

The molecule `CN(C)CCC(c1ccc(Br)cc1)c1ccccn1.O=C(O)/C=C\C(=O)O` (stereo not drawn) [BROMPHENIRAMINE MALEATE] gave an Inhibition index of 0.3833.

Regarding `CCC(=O)O[C@@H]1CC(=O)O[C@H](C)C/C=C/C=C/[C@H](O)[C@H](C)C[C@H](CC=O)[C@H](O[C@@H]2O[C@H](C)[C@@H](O[C@H]3C[C@@](C)(O)[C@@H](OC(=O)CC)[C@H](C)O3)[C@H](N(C)C)[C@H]2O)[C@H]1OC` [MIDECAMYCIN], the Inhibition index was 0.09553.

In turn, `C[C@]12Cc3c[nH]nc3C[C@@H]1CC[C@@H]1[C@@H]2CC[C@@]2(C)[C@H]1CC[C@]2(C)O` [STANOZOLOL] returned an Inhibition index of 0.4173.

`CC(C)OC(=O)CCC/C=C\C[C@H]1[C@H](CC[C@@H](O)CCc2ccccc2)[C@@H](O)C[C@H]1O` had an Inhibition index of 0.1555.

In turn, `CN1CCN2c3ccccc3Cc3ccccc3C2C1.Cl` (stereo not drawn) [MIANSERIN HYDROCHLORIDE] showed an Inhibition index of 0.175.

Turning to `COc1ccc(CC2c3cc(OC)c(OC)cc3CC[N+]2(C)CCC(=O)OCCCCCOC(=O)CC[N+]2(C)CCc3cc(OC)c(OC)cc3C2Cc2ccc(OC)c(OC)c2)cc1OC.O=S(=O)([O-])c1ccccc1.O=S(=O)([O-])c1ccccc1` (stereo not drawn) [ATRACURIUM BESYLATE], the Inhibition index came out at 0.8693.

In turn, `O=C1Nc2ccc(Cl)cc2[C@@](C#CC2CC2)(C(F)(F)F)O1` [EFAVIRENZ] showed an Inhibition index of -0.107.

The molecule `C[C@H]1O[C@@H](O[C@H]2[C@@H](O)C[C@H](O[C@H]3[C@@H](O)C[C@H](O[C@H]4CC[C@@]5(C)[C@H](CC[C@@H]6[C@@H]5C[C@@H](O)[C@]5(C)[C@@H](C7=CC(=O)OC7)CC[C@]65O)C4)O[C@@H]3C)O[C@@H]2C)C[C@H](O)[C@@H]1O` [DIGOXIN] had an Inhibition index of 0.2267.

Regarding `COc1c(-c2ccc3cc(NS(C)(=O)=O)ccc3c2)cc(-n2ccc(=O)[nH]c2=O)cc1C(C)(C)C` [DASABUVIR], the Inhibition index came to 0.184.

Take `CN[C@@H]1[C@H](O)[C@H](NC)[C@H]2O[C@@]3(O)C(=O)C[C@@H](C)O[C@H]3O[C@@H]2[C@H]1O.Cl.Cl`: the Inhibition index is listed as 0.1494.

As for `C=C[C@H]1CN2CC[C@H]1C[C@H]2[C@H](OC(=O)OCC)c1ccnc2ccc(OC)cc12` [QUININE ETHYLCARBONATE], the Inhibition index was determined as 0.6435.

In the case of `Cl.NCCc1ccc(O)c(O)c1` [DOPAMINE HYDROCHLORIDE], the Inhibition index is on record as 1.056.

`CC1=C(/C=C/C(C)=C/C=C/C(C)=C\C(=O)O)C(C)(C)CCC1` [ISOTRETINOIN] came in with an Inhibition index of 1.484.
